{"source": "PubChem BioAssay AID1259418", "about": "(Broad Institute, 2018)", "experiment": "T. gondii growth inhibition with IFN-gamma, dose response, cell-based, ME49Luc, HeLa, luciferase, 72 h (AID 1259418)", "details": "T. gondii ME49Luc in IFN-y HeLa, hits give low values, -100% = high-dose IFN-γ control wells", "note": "Among all 3,400 compounds or so, about 840 (25%) were called active. Not shown: some 11% with an inconclusive outcome. Not all results are given here. Measured potencies and affinities stand elsewhere. Unmarked numbers belong to inactive results.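 The calls were made as follows: active = fitted half-maximal concentration of signal decrease at or below twice the sample's top tested concentration; inconclusive = flat curve between -70 and -30 percent, or poor fit; inactive = flat within 30 percent, signal rise, or potency above limit.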", "data": [{"smiles": "CCn1nccc1C(=O)Nc1ccc2c(c1)CCC(=O)N2C", "values": [{"measurement": "max activity", "setting": "at 19.5 µM unless noted", "result": 24.4, "unit": "%"}]}, {"smiles": "COC[C@@H]1CN(CC2CC2)C[C@@]12CCN(CCc1ccccc1)C2", "values": [{"measurement": "max activity", "setting": "at 19.5 µM unless noted", "result": "-8.78% [at 2.6 µM]"}]}, {"smiles": "CCOC(=O)CSc1nc(NCc2ccc(Cl)cc2)c2ccccc2n1", "values": [{"measurement": "max activity", "setting": "at 19.5 µM unless noted", "result": 29.6, "unit": "%"}]}, {"smiles": "CCOC(=O)C1CCN(c2nc(-c3ccc(Cl)cc3)nc3ccccc23)CC1", "values": [{"measurement": "max activity", "setting": "at 19.5 µM unless noted", "result": "17% [at 0.35 µM]"}]}, {"smiles": "O=C(Cn1c(=O)c(S(=O)(=O)c2ccccc2)cc2ccccc21)NCc1ccccc1", "values": [{"measurement": "max activity", "setting": "at 19.5 µM unless noted", "result": "-8.55% [at 2.6 µM]"}]}, {"smiles": "c1ccc(-c2ccc([C@H]3[C@H]4CNC[C@@H]3N4Cc3cc(-c4ccccc4)on3)cc2)cc1", "values": [{"measurement": "max activity", "setting": "at 19.5 µM unless noted", "result": "49.3% [at 10 µM]"}]}, {"smiles": "O=C(NC1CCCC1)N1[C@@H]2CNC[C@H]1C2c1ccc(-c2cccnc2)cc1", "note": "(some centres not stated)", "values": [{"measurement": "max activity", "setting": "at 19.5 µM unless noted", "result": 19.4, "unit": "%"}]}, {"smiles": "Cc1ccc2c(c1)cc(S(=O)(=O)c1ccccc1)c(=O)n2CC(=O)NC(C)C", "values": [{"measurement": "max activity", "setting": "at 19.5 µM unless noted", "result": "-9.24% [at 0.16 µM]"}]}, {"smiles": "O=C(Nc1ccc(-c2nc(-c3cccc(Br)c3)co2)cc1)Nc1ccccc1F", "values": [{"measurement": "max activity", "setting": "at 19.5 µM unless noted", "result": 6.98, "unit": "%"}]}, {"smiles": "COc1ccccc1-c1nc(Cn2nnc(-c3nc(-c4cccnc4)no3)c2C)c(C)o1", "values": [{"measurement": "max activity", "setting": "at 19.5 µM unless noted", "result": "10.3% [at 0.16 µM]"}]}, {"smiles": "O=C(c1ccc(Cl)cc1)N1CCC2(CC1)Nc1ccc(Cl)cc1-n1cccc12", "values": [{"measurement": "max activity", "setting": "at 19.5 µM unless noted", "result": "-6.42% [at 0.35 µM]"}]}, {"smiles": "Cc1ccc(C(=O)N2CCC3(CC2)Nc2ccc(Cl)cc2-n2cccc23)cc1", "values": [{"measurement": "max activity", "setting": "at 19.5 µM unless noted", "result": "8.29% [at 0.35 µM]"}]}, {"smiles": "CC(C)C(=O)N1CCC2(CC1)Nc1ccc(Cl)cc1-n1cccc12", "values": [{"measurement": "max activity", "setting": "at 19.5 µM unless noted", "result": "15.6% [at 0.68 µM]"}]}, {"smiles": "O=C(CC1CCCC1)N1CCC2(CC1)Nc1ccc(Cl)cc1-n1cccc12", "values": [{"measurement": "max activity", "setting": "at 19.5 µM unless noted", "result": "-10.7% [at 0.16 µM]"}]}, {"smiles": "O=C(CC1CCCCC1)N1CCC2(CC1)Nc1ccc(Cl)cc1-n1cccc12", "values": [{"measurement": "max activity", "setting": "at 19.5 µM unless noted", "result": "7.76% [at 0.35 µM]"}]}, {"smiles": "Cc1ccc2c(c1C)-n1cccc1C1(CCN(C(=O)C3CCCCC3)CC1)N2", "values": [{"measurement": "max activity", "setting": "at 19.5 µM unless noted", "result": "-20.8% [at 0.16 µM]"}]}, {"smiles": "COc1ccc(CC(=O)N2CCC3(CC2)Nc2ccc(Cl)cc2-n2cccc23)cc1", "values": [{"measurement": "max activity", "setting": "at 19.5 µM unless noted", "result": "5.66% [at 2.6 µM]"}]}, {"smiles": "CCC(CC)C(=O)N1CCC2(CC1)Nc1ccc(Cl)cc1-n1cccc12", "values": [{"measurement": "max activity", "setting": "at 19.5 µM unless noted", "result": "9.15% [at 0.68 µM]"}]}, {"smiles": "CCc1onc(C)c1C1CCCN1Cc1cn(CC)c2ccc(OC)cc12", "note": "(configuration not stated)", "values": [{"measurement": "max activity", "setting": "at 19.5 µM unless noted", "result": "-10.8% [at 0.35 µM]"}]}, {"smiles": "CSc1cccc(NC(=O)Nc2ccc(-c3nc(-c4ccccc4)co3)cc2)c1", "values": [{"measurement": "max activity", "setting": "at 19.5 µM unless noted", "result": 76, "unit": "%"}]}, {"smiles": "Fc1ccc(F)c(CN2[C@@H]3CNC[C@H]2C3c2ccc(-c3ccncc3)cc2)c1", "note": "(some centres not stated)", "values": [{"measurement": "max activity", "setting": "at 10 µM", "result": 23.7, "unit": "%"}, {"measurement": "max activity", "setting": "at 21 µM", "result": 49, "unit": "%"}]}, {"smiles": "COc1ccc(CCC(=O)N2CCC3(CC2)Nc2ccc(C)c(C)c2-n2cccc23)cc1", "values": [{"measurement": "max activity", "setting": "at 19.5 µM unless noted", "result": "-4.87% [at 0.68 µM]"}]}, {"smiles": "O=C(CC1N=C2c3ccccc3N=C(SCc3ccccc3Cl)N2C1=O)NCc1ccc2c(c1)OCO2", "note": "(configuration not stated)", "values": [{"measurement": "max activity", "setting": "at 19.5 µM unless noted", "result": "24.9% [at 0.16 µM]"}]}, {"smiles": "CCc1ccc(N2CCC(C(=O)NCCc3c[nH]c4ccc(Cl)cc34)C2=O)cc1", "note": "(configuration not stated)", "values": [{"measurement": "max activity", "setting": "at 19.5 µM unless noted", "result": "-15.5% [at 0.16 µM]"}]}, {"smiles": "Cc1ccc2[nH]cc(CCNC(=O)C3CCN(c4ccc(Cl)cc4)C3=O)c2c1", "note": "(configuration not stated)", "values": [{"measurement": "max activity", "setting": "at 19.5 µM unless noted", "result": "23.3% [at 10 µM]"}]}, {"smiles": "Cc1ccc2c(c1C)-n1cccc1C1(CCN(C(=O)c3ccccc3Cl)CC1)N2", "values": [{"measurement": "max activity", "setting": "at 19.5 µM unless noted", "result": "-6.73% [at 0.35 µM]"}]}, {"smiles": "O=C(c1ccccc1Cl)N1CCC2(CC1)Nc1ccc(Cl)cc1-n1cccc12", "values": [{"measurement": "max activity", "setting": "at 19.5 µM unless noted", "result": "6.15% [at 1.35 µM]"}]}, {"smiles": "CCOc1ccc(C(=O)N2CCC3(CC2)Nc2ccc(Cl)cc2-n2cccc23)cc1", "values": [{"measurement": "max activity", "setting": "at 19.5 µM unless noted", "result": "11.3% [at 0.68 µM]"}]}, {"smiles": "CCOc1ccccc1C(=O)N1CCC2(CC1)Nc1cc(OC)ccc1-n1cccc12", "values": [{"measurement": "max activity", "setting": "at 19.5 µM unless noted", "result": "12% [at 2.6 µM]"}]}, {"smiles": "Cc1ccccc1C(=O)N1CCC2(CC1)Nc1ccc(Cl)cc1-n1cccc12", "values": [{"measurement": "max activity", "setting": "at 19.5 µM unless noted", "result": -3.44, "unit": "%"}]}, {"smiles": "Cc1ccccc1C(=O)N1CCC2(CC1)Nc1ccc(C)c(C)c1-n1cccc12", "values": [{"measurement": "max activity", "setting": "at 19.5 µM unless noted", "result": "-10.8% [at 5 µM]"}]}, {"smiles": "Cc1ccc(-c2coc(-c3ccc(NC(=O)NCc4ccc(F)cc4)cc3)n2)c(C)c1", "values": [{"measurement": "max activity", "setting": "at 19.5 µM unless noted", "result": "-6.17% [at 0.16 µM]"}]}, {"smiles": "CN(Cc1ccccn1)C(=O)C1=NOC2(CCN(S(=O)(=O)c3ccc(F)cc3)C2)C1", "note": "(configuration not stated)", "values": [{"measurement": "max activity", "setting": "at 19.5 µM unless noted", "result": 35.3, "unit": "%"}]}, {"smiles": "COc1ccc(-c2nc3c(s2)CN(C(=O)Nc2ccc(C)cc2Cl)CC3)cc1OC", "values": [{"measurement": "max activity", "setting": "at 19.5 µM unless noted", "result": "-9.18% [at 0.35 µM]"}]}, {"smiles": "COc1ccccc1-c1nc(Cn2nnc(-c3nc(-c4cccc(Cl)c4)no3)c2C)c(C)o1", "values": [{"measurement": "max activity", "setting": "at 19.5 µM unless noted", "result": "8.57% [at 0.35 µM]"}]}, {"smiles": "NC(=O)C1(N2CCCCC2)CCN(c2ncc(NC(=O)c3ccc(F)cc3)cc2C(=O)O)CC1", "values": [{"measurement": "max activity", "setting": "at 19.5 µM unless noted", "result": "-7.63% [at 10 µM]"}]}]}
